The text below walks through data of PMC5540273 (PLoS ONE, 2017).

Like-named read-outs stand apart in the source and are kept apart here.

Experiment [1] has as its system AAK1. The settings on record: n = 1.
Experiment [2] deals with ABL1-nonphosphorylated. Conditions: n = 1.
In experiment [3] the test system is ABL1-phosphorylated. Conditions: n = 1.
The test system of experiment [4] is ABL2. Conditions: concentration: 1 μM, replicates: in singlicate; n = 1.
Experiment [5] relates to ACVR1B. Conditions: concentration: 1 μM, replicates: in singlicate; n = 1.
The subject of experiment [6] is ACVR1. The settings on record: concentration: 1 μM, replicates: in singlicate; n = 1.
The test system of experiment [7] is ACVR2A. The settings on record: concentration: 1 μM, replicates: in singlicate; n = 1.
Experiment [8] relates to ACVR2B. The settings on record: concentration: 1 μM, replicates: in singlicate; n = 1.
Experiment [9] deals with ACVRL1. The settings on record: concentration: 1 μM, replicates: in singlicate; n = 1.
For experiment [10], the system named is T1, ADCK3.
T1 construct: gene CABC1
The settings on record: concentration: 1 μM, replicates: in singlicate; n = 1.

Experiment [11] concerns ADCK4. Conditions: concentration: 1 μM, replicates: in singlicate; n = 1.
The test system of experiment [12] is AKT1. The settings on record: concentration: 1 μM, replicates: in singlicate; n = 1.
Experiment [13] relates to AKT2. Conditions: concentration: 1 μM, replicates: in singlicate; n = 1.
In experiment [14] the test system is AKT3. Conditions: concentration: 1 μM, replicates: in singlicate; n = 1.
Experiment [15] relates to ALK. Conditions: concentration: 1 μM, replicates: in singlicate; n = 1.
Experiment [16] deals with T2, AMPK-alpha1.
T2 construct: gene PRKAA1
The settings on record: concentration: 1 μM, replicates: in singlicate; n = 1.

Experiment [17] concerns T3, AMPK-alpha2.
T3 construct: gene PRKAA2
The settings on record: concentration: 1 μM, replicates: in singlicate; n = 1.

The subject of experiment [18] is ANKK1. Conditions: concentration: 1 μM, replicates: in singlicate; n = 1.
The subject of experiment [19] is T4, ARK5.
T4 construct: gene NUAK1
Conditions: concentration: 1 μM, replicates: in singlicate; n = 1.

The test system of experiment [20] is T5, ASK1.
T5 construct: gene MAP3K5
Conditions: concentration: 1 μM, replicates: in singlicate; n = 1.

Where [21] appears, read: concentration: 1 μM, replicates: in singlicate.
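Also: KINOMEscan kinase panel screen.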

In the case of `CNC(=O)c1ccccc1Nc1nc(Nc2ccc(N3CCOCC3)cc2)ncc1Cl.Cl` [GSK1576028], the “%Inh” value was 89% in [1] (1 µM); 98.8% in experiment [2] (1 µM); 99.6% in experiment [3] (1 µM); 95.6% in experiment [4]; 85% in experiment [5]; 95% in experiment [6]. Also, the “%Inh” value in [7] was 18%; in experiment [8], 43%; in [9] it was 42%; in experiment [10], 35%; in experiment [11] it was 44%; in experiment [12], 42%. For the same compound, the “%Inh” value in experiment [13] was 62%; in [14] it was 0%; in [15], 88%; in experiment [16], 99.2%; in [17], 99.4%; in [18], 12%. The “%Inh” value worked out at 99.8% in [19] and 0% in experiment [20].
As to `COC(=O)Nc1nc2cc(Oc3ccc(NC(=O)Nc4cc(C(F)(F)F)ccc4F)cn3)ccc2[nH]1.Cl.Cl` [GW681170], the “%Inh” value in experiment [1] (setting [21]) came to 51%; in [2] (setting [21]), 99.1%; in experiment [3] (setting [21]), 74%; in experiment [4], 82%; in experiment [5], 0%; in [6], 0%. Moreover, the “%Inh” value in [7] worked out at 0%; in experiment [8], 0%; in experiment [9], 0%; in [10], 2%; in experiment [11], 19%; in experiment [12], 0%. The “%Inh” value in experiment [13] is listed as 0%; in experiment [14], 0%; in experiment [15] it was 6%; in experiment [16], 19%; in experiment [17], 23%; in experiment [18], 8%. The results for the “%Inh” value in experiment [19] and in experiment [20] were 0% and 10%, respectively.
With `Cn1cc(-c2ccc3c(c2)CCN3C(=O)Cc2cccc(Cl)c2)c2c(N)ncnc21` [GSK2606590], the “%Inh” value in experiment [1] (setting [21]) was 30%; in experiment [2] (setting [21]) it was 78%; in [3] (setting [21]) it was 30%; in experiment [4] it was 53%; in [5], 0%; in experiment [6], 0%. For the same compound, the “%Inh” value was 0% in experiment [7]; 53% in [8]; 0% in [9]; 0% in experiment [10]; 1% in [11]; 0% in experiment [12]. Besides, the “%Inh” value in experiment [13] turned out to be 10%; in experiment [14], 0%; in [15], 30%; in experiment [16] it was 4%; in experiment [17], 20%; in [18], 0%. The “%Inh” value was 13% in experiment [19] and 9% in [20].
Turning to `NCCCC(NC(=O)c1cc(Br)c(-c2ccnc3[nH]ccc23)s1)c1ccccc1.O=C(O)C(F)(F)F.O=C(O)C(F)(F)F` (stereo not drawn) [GSK1287544], the “%Inh” value in [1] (setting [21]) amounted to 55%; in experiment [2] (setting [21]), 0%; in experiment [3] (setting [21]), 0%; in experiment [4], 23%; in experiment [5] it was 0%; in [6] it was 0%. For the same compound, the “%Inh” value in experiment [7] was found to be 0%; in experiment [8], 0%; in [9] it was 0%; in experiment [10], 20%; in [11], 38%; in experiment [12], 89%. For the same compound, the “%Inh” value is 52% in experiment [13]; 91.8% in [14]; 32% in [15]; 17% in [16]; 35% in [17]; 0% in [18]. Also, the “%Inh” value in experiment [19] came to 54%; in experiment [20] it was 0%.
As for `Cc1ccc(S(=O)(=O)Nc2ccc(Nc3nccc(Nc4cccc5[nH]ncc45)n3)cc2)cc1` [GSK581271], the “%Inh” value came to 27% in experiment [1] (setting [21]); 11% in [2] (setting [21]); 31% in [3] (setting [21]); 64% in experiment [4]; 8% in experiment [5]; 32% in [6]. Moreover, the “%Inh” value in [7] is recorded as 0%; in experiment [8], 57%; in experiment [9], 30%; in experiment [10] it was 41%; in [11], 87%; in [12] it was 0%. Moreover, the “%Inh” value in experiment [13] is 0%; in [14], 0%; in experiment [15], 24%; in [16], 0%; in experiment [17], 0%; in [18], 0%. Further, the “%Inh” value in [19] was 5%; in [20], 0%.
Turning to `CC(C)c1nc(-c2cccc(NS(=O)(=O)c3c(F)cccc3F)c2F)c(-c2ccnc(Nc3ccc(N4CCOCC4)nc3)n2)s1` [GSK2008607], the “%Inh” value is listed as 0% in [1] (setting [21]); 99.8% in experiment [2] (setting [21]); 99.3% in [3] (setting [21]); 99.4% in experiment [4]; 90.5% in experiment [5]; 43% in [6]. For the same compound, the “%Inh” value was found to be 0% in [7]; 86% in experiment [8]; 11% in [9]; 100% in [10]; 100% in [11]; 0% in experiment [12]. In addition, the “%Inh” value is on record as 0% in experiment [13]; 0% in experiment [14]; 28% in experiment [15]; 97% in [16]; 98.8% in [17]; 29% in experiment [18]. Also, the “%Inh” value in experiment [19] and in [20] was 0% throughout.
For the compound `CCn1c(-c2nonc2N)nc2c(C#CC(C)(C)O)nc(OC[C@H](N)c3ccccc3)cc21` [GSK943949], the “%Inh” value in experiment [1] (setting [21]), in experiment [2] (setting [21]), in [3] (setting [21]), in experiment [4], in [5] and in experiment [6] was 0% in each case. Besides, the “%Inh” value in experiment [7] is recorded as 0%; in experiment [8], 0%; in experiment [9], 0%; in experiment [10] it was 0%; in experiment [11] it was 0%; in experiment [12] it was 95.8%. The “%Inh” value in experiment [13] is reported as 98.8%; in experiment [14] it was 95.8%; in experiment [15], 19%; in experiment [16] it was 0%; in [17] it was 3%; in experiment [18] it was 0%. For the same compound, the “%Inh” value was 18% in experiment [19] and 0% in experiment [20].
For the compound `O=C(Nc1cccc(-c2nn3ncccc3c2-c2ccnc(Nc3ccccc3)n2)c1)c1c(F)cccc1F` [GSK198271], the “%Inh” value in experiment [1] (setting [21]) is listed as 17%; in experiment [2] (setting [21]), 60%; in experiment [3] (setting [21]), 6%; in experiment [4], 42%; in [5], 0%; in experiment [6], 21%. Besides, the “%Inh” value in experiment [7] was determined as 0%; in experiment [8], 25%; in experiment [9] it was 0%; in experiment [10], 3%; in [11], 31%; in [12] it was 0%. Also, the “%Inh” value in experiment [13] was found to be 16%; in [14], 0%; in experiment [15], 38%; in [16], 12%; in experiment [17] it was 15%; in experiment [18], 69%. Further, the entries for the “%Inh” value in experiment [19] and in experiment [20] were 38% and 0%, respectively.
Regarding `O=C(Nc1n[nH]c2nc(-c3ccc(O)cc3)ccc12)C1CC1` [SB-710363], the “%Inh” value in [1] (setting [21]) is 38%; in experiment [2] (setting [21]), 88%; in [3] (setting [21]), 74%; in experiment [4], 0%; in experiment [5] it was 0%; in experiment [6] it was 74%. Also, the “%Inh” value in experiment [7] is given as 55%; in experiment [8], 50%; in experiment [9] it was 1%; in experiment [10] it was 0%; in [11], 0%; in experiment [12], 0%. The “%Inh” value in experiment [13] is listed as 0%; in [14], 61%; in experiment [15] it was 0%; in experiment [16], 0%; in experiment [17] it was 0%; in experiment [18] it was 0%. The “%Inh” value was 0% in experiment [19] and 18% in [20].
